A selection: hits, their analogues and other compounds. The true share with any hit is near 7.9%.
FMDV inh = antivirals against foot and mouth disease virus; FMDV antiviral cell-based qHTS; Potency, µM (highest dose often 57.9 µM), inactives show at the top dose activity change, negative = inhibition, most hits filed as inhibitors; 1.2% of 410,000 active; calls by dose curve; tested in HEK293T cells; note: read-out not given here; potency is the fitted concentration of half-maximal effect; nearly all actives have a fitted effect of over 45% in size
HCV inhibitor = HCV inhibition | Potency, µM (series often up to 41.8 µM), inactives show at the highest dose activity change, negative = inhibition, hits mostly inhibitors | AID 651820 | 3.4% of 340,000 active | Huh7.5.1 HCVcc-Cre infection, luciferase reporter, 44 h; active = well fitted inhibition curve with a large enough effect; inconclusive = small, poorly fitted or top-dose-only effect, or another doubt; inactive = no such curve, though single readings can be large or run the other way; note: potency is the fitted concentration of half-maximal effect
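Compounds are dispensed onto cells plated 4 h earlier at 1,000 per well, with HCVcc-Cre virus (about 0.5 moi) added next. Following 44 h of culture, luminescent signal is measured for 15 sec after 15 min with substrate at room temperature.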
HCMV antiviral = blocks human cytomegalovirus replication; 4.5% of 410,000 active; HFF cells, HCMV-luciferase reporter, 72 h; active compounds read low; activity change, negative = inhibition, % at 57.5 µM; in the data active = activity change below about -60%; inconclusive = no clear call, values can overlap the other calls; inactive = above about -39%
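Two-dose cell screen: HFF monolayers treated with compounds and infected with luciferase-expressing HCMV at 1 PFU/cell, 72 h at 37C, then lysed for luciferase measurement.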
LASV entry inh = Lassa virus entry inhibition; 1.2% of 300,000 active; Lassa virus pseudotype entry inhibition, cell reporter; Potency, µM (highest dose often 37.9 µM), inactives show at the top dose activity change, negative = inhibition, hits mostly inhibitors; calls by dose curve; tested in HEK293 cells; note: potency is the fitted concentration of half-maximal effect; nearly all actives have a fitted effect of over 50% in size
MARV entry inh = Marburg virus entry inhibition; Marburg virus pseudotyped entry inhibition, cell reporter; Potency, µM (titrated, usually from 37.8 µM), inactives show top-dose activity change, negative = inhibition, usual class: inhibitors; 1.8% of 300,000 active; AID 540276; calls by dose curve; tested in HEK293 cells; note: potency is the fitted concentration of half-maximal effect
* = called active by the depositor; ? = inconclusive; · = no result given; ! = repeats disagree; [ ] = remark or other dose. % is set by controls: 0 for no effect and ±100 for the full control effect.

SMILES | FMDV inh | HCV inhibitor | HCMV antiviral | LASV entry inh | MARV entry inh
Cc1ccc(NC(=O)/C=C/c2ccco2)cc1S(=O)(=O)N1CCCCCC1 | 0% | 2.8µM* | -89* | · | ·
O=C1CC(C(=O)O)S/C(=N\NC(=O)c2ccccc2)N1 (configuration not stated) | 4% | 7% | -82* | -3% | 1%
COC(=O)c1c(NS(=O)(=O)c2cccs2)sc2c1CCCC2 | 18% | 4% | 23 | 14% | -1%
C=CCn1c(COc2ccc3c(c2)CCCC3)nnc1SCC(=O)Nc1cccc(SC)c1 | -26% | 11µM* | 25 | -12% | ?
CC(=O)C(C)n1c(CN(C)Cc2ccccc2)nc2c1c(=O)n(C)c(=O)n2C (configuration not stated) | -16% | ? | -1 | -7%[46.1 µM] | ?
Cc1cc(-c2ccccc2)nc(N/N=C/c2ccc([N+](=O)[O-])cc2)n1 | -14% | 10µM* | -29 | ? | ?
CCCCCn1c(NC(=O)c2ccco2)c(C(=O)OCC)c2nc3ccccc3nc21 | ? | ? | · | ? | 4.5µM*
CCc1ccc(-n2c(=O)c3sc4ccccc4c3n(Cc3cccc(F)c3)c2=O)cc1 | -4% | · | 4 | 13%[46.1 µM] | 12%[46.1 µM]
CCOc1cc(C2c3c(-c4cc(C)ccc4O)n[nH]c3C(=O)N2CCCOC(C)C)ccc1O (configuration not stated) | -6% | · | -68* | ? | ?
Cc1csc2ncnc(NCCc3ccccn3)c12 | ? | 7.1µM* | ? | · | ·
CNC(=O)CSc1nnc(-c2ccccc2)n1C | 251µM* | 8% | -21 | · | ·
Cc1ccc2cccc(NC(=S)NC(=O)c3ccn(C)n3)c2n1 | -20% | 32µM* | 78 | ? | -4%
CC(C)(CNc1ccc(C(F)(F)F)cc1[N+](=O)[O-])N1CCOCC1 | ? | -29% | -66* | · | ·
Cc1cccc(NC(=O)c2ccccc2NC(=O)CCC(=O)O)c1 | 9% | 33% | -79* | -6% | ?
CN(C)C(=O)c1ccc(-c2cc3cnc(Nc4ccccc4Cl)cc3[nH]2)cc1 | · | · | -27 | · | ·
O=C(NC1CCN(Cc2ccccc2)CC1)c1ccccc1 | -16% | -1% | -9 | · | ·
COc1cc(Cl)c(C)cc1NC(=O)c1cc2c(s1)-c1c(C)cccc1OC2 | 0% | · | 9 | · | -9%[46.1 µM]
CCOc1cc2nc3c4ccccc4n(C)c3nc2cc1OCC | 9% | -1% | ? | -4% | 13%
C/C(=N\Nc1nc2ccccc2[nH]1)c1ccccn1 | · | · | -98* | · | ·
Cc1ccccc1NC(=O)c1ccc2c(c1)OCCO2 | 0% | 5% | 25 | 29% | 28%
COc1ccc(-n2c(COc3ccc(C)cc3)nnc2SCc2ccc(C#N)cc2)cc1 | -25% | 22µM* | -13 | -16% | ?
Cc1cc(C)cc(Nc2nc3ccc(C)cc3n3cnnc23)c1 | -9% | -19% | 55 | ? | ?
Cc1nc(N2CCN(c3ccccn3)CC2)c2c(C)c(C(=O)Nc3ccccc3F)sc2n1 | ? | ? | 2 | ? | ?
CC(C)n1ncc2c(C(=O)Nc3cccc(C#N)c3)cc(C3CC3)nc21 | ? | 11µM* | -91* | · | ·
CCc1ccc(/C=C2\SC(=S)N(CCC(=O)N3CCN(C)CC3)C2=O)cc1 | 22% | 10% | -36 | · | ·
SMILES | FMDV inh | HCV inhibitor | HCMV antiviral | LASV entry inh | MARV entry inh
CN1C(=S)S[C@@H](N(O)C(=O)Nc2ccccc2)C1(C)C | · | · | · | · | 2%
CCn1cc(C(=O)N2CCN(c3ccccc3OC)CC2)c(=O)c2cc(S(=O)(=O)N3CCCCC3)ccc21 | -6% | · | 6 | 9%[46.1 µM] | 9%[46.1 µM]
O=C(NCCCSc1ccccc1)c1cc(Br)ccc1O | -19% | ? | -79* | · | ·
COc1ccc(C(=O)OCC(=O)c2ccc(C3CCCCC3)cc2)cc1 | ? | ? | ? | 2.2µM* | ?
COc1ccc2[nH]c3c(NCc4ccco4)ncnc3c2c1 | -3% | ? | · | -11% | ?
CCCCCCOc1ccc(/C(C)=N/NC2=NCCN2)cc1 | -18% | 11µM* | -96* | · | ·
COc1cc(Nc2nc(-c3ccccc3)c3cc(C)ccc3n2)cc(OC)c1OC | ? | 10µM* | 97 | ? | ?
O=C(Nc1cccc(-c2csc(Nc3cccc(C(F)(F)F)c3)n2)c1)c1cc([N+](=O)[O-])cc(C(F)(F)F)c1 | 40µM* | ? | 24 | · | ·
Cc1cc(-n2c(C)cc(C(=O)COc3cc(F)ccc3[N+](=O)[O-])c2C)no1 | 13% | ? | ? | · | ·
CC(=O)Nc1ccc(S(=O)(=O)N(C2=NCC(C)S2)c2ccccc2)cc1 (configuration not stated) | -12% | ? | · | ? | 16µM*
Cc1c(C(=O)c2ccc(Cl)cc2Cl)cnc2cc3c(cc12)OCO3 | ? | 10µM* | 9 | ? | ?
Oc1ccccc1Nc1nc(NCC2CCCO2)c2ccccc2n1 (configuration not stated) | ? | ? | -12 | ? | 15µM*
Cc1cc(NC(=O)CCSc2nc(-c3ccco3)cc(C(F)(F)F)n2)no1 | -7% | ? | 24 | -11% | 4%
CC(=O)OC[C@H]1O[C@H](CC=NO[C@H](C)c2cn([C@@H]3COC[C@@H]3O)nn2)C=C[C@@H]1OC(C)=O | · | · | · | · | -12%[14.2 µM]
COc1ccccc1-c1cc(C(F)(F)F)nc(S(=O)(=O)CCCC(=O)Nc2cc(Br)ccc2O)n1 | 18% | · | 55 | 7%[46.1 µM] | ?
O=C(CN1CCN(c2ccccc2)CC1)N1N=CCC1c1ccccc1 (configuration not stated) | -4% | ? | -7 | 5% | -2%
CCNc1nc(SCCOc2ccc(Cl)cc2Cl)nc(N(C)C)n1 | -28% | ? | -23 | · | ·
COc1ccc2c3n([n+]([O-])c2c1)C(C)CN=C3c1cc(Cl)c(N)c(Cl)c1 (configuration not stated) | · | · | 58 | · | ·
CCOC(=O)CN1C(=O)NC(CCc2ccccc2)C(C(=O)OC)=C1C (configuration not stated) | · | · | · | ? | -23%[14.2 µM]
C/C(=N\Nc1nc(N2CCCCCC2)nc(N2CCCCCC2)n1)c1ccccc1 | -22% | ? | -66* | · | ·
O=C1/C(=C\c2cccs2)N=C(c2cccs2)N1Nc1ccccc1 | · | ? | -78* | -4% | -6%
COc1cccc(S(=O)(=O)NCc2ccc(C(=O)N3CCN(Cc4ccccc4)CC3)cc2)c1 | -16% | 10µM* | -27 | ? | ?
O=C(Nc1cccc(F)c1)c1cc(S(=O)(=O)NCCC2=CCCCC2)ccc1F | -2% | ? | -72* | -13% | ?
Cc1cccc(NC(=O)C2CCN(c3cnccn3)CC2)c1 | -12% | · | -24 | 20%[46.1 µM] | 20%[46.1 µM]
N#Cc1c(N)nc2c(c1-c1ccc3c(c1)OCO3)CCc1ccccc1-2 | ? | 13µM* | 8 | ? | ?
COc1ccc(N2CCN(/C(=N\S(=O)(=O)c3ccc(C)cc3)Nc3nc(C)cc(C)n3)CC2)cc1 | 23% | -1% | -1 | 8.2µM* | -17%
